Source: PubChem (several laboratories)
The entries come from a sample that favours hits as a whole.
BoNT A protease – BoNT A light chain protease inhibition; multiplex microsphere protease substrate cleavage, flow cytometry; inhibition, % at 10 µM; 0.17% of 360,000 active; AID 588499
Bead autofluor – flagged as autofluorescent in microsphere protease counterscreen | fluorescence intensity (no concentration beside the values) | compound autofluorescence counterscreen, microsphere flow cytometry; hits give high values | 3.1% of 360,000 active; in the data active = fluorescence intensity above about 16000; inconclusive = no clear call, values can overlap the other calls
Anthrax LF inh2 – anthrax lethal factor protease inhibition; inhibition, % at 10 µM; AID 588501; 0.12% of 360,000 active; multiplex microsphere protease cleavage assay, LF
TcdB inh – TcdB glycohydrolase inhibition | TcdB glycohydrolase enzymatic assay, plate reader | inhibition, % at 9.99 µM | 0.24% of 350,000 active | AID 652162; in the data active = inhibition above about 10%
BoNT-F LC inh – blocks Botulinum neurotoxin F light chain protease; 0.22% of 360,000 active; Multiplex microsphere protease cleavage assay, flow cytometry; inhibition, % at 10 µM; AID 588497; in the data active = inhibition above about 35%, passing the limit was not always enough; inconclusive = no clear call, values can overlap the other calls
A number is an active result; . = inactive; ? = inconclusive; / = no result given. Cut-off read from the data, not from the text of the source, unless noted: active = inhibition above about 30%; inconclusive = no clear call, values can overlap the other calls; inactive = below that.

SMILES	BoNT A protease	Bead autofluor	Anthrax LF inh2	TcdB inh	BoNT-F LC inh
COc1ccccc1CNC(=O)CCn1c(=O)[nH]c2ccsc2c1=O	?	21437	.	/	.
COc1ccccc1NC(=O)N1CCCC(C(=O)Nc2cccc(C)c2C)C1 (stereo unspecified)	.	.	.	/	.
CCCNC(=O)CCC(=O)Nc1ncc(-c2ccc(C)cc2)n1C	?	22139	.	/	.
CCOc1ccc(C(=O)N2CCn3c2nc2ccccc23)cc1	.	.	.	.	.
CN(Cc1ccccc1NCC(=O)Nc1ccccc1C#N)C1CCCCC1	.	.	.	.	.
CCOC(=O)N1CCN(c2cc(=O)n(-c3ccc(OC)cc3)c(=O)[nH]2)CC1	.	.	.	/	.
O=C(Nc1nnc(COc2ccccc2)s1)C1CCN(S(=O)(=O)c2ccc(Cl)cc2)CC1	.	23493	.	/	.
COCCn1c(Cc2ccccc2)nnc1SCC(=O)N1CCOCC1	.	.	.	.	.
CC1(C)NC(=O)N(CCCCOc2ccc(Cl)cc2)C1=O	.	23237	.	/	.
Cc1cc(C)nc(NC(=O)CSc2nc3ccccc3s2)n1	?	.	.	.	.
S=C(Nc1ccccc1Cl)N1CCN(Cc2ccccc2)CC1	.	.	.	.	.
CCCn1nc(NC(=O)c2cccs2)c2cc3ccccc3nc21	.	23719	.	/	.
COc1ccc(CNC(=O)C[C@H]2C=C[C@@H](NC(=O)CN(C)C)[C@@H](CO)O2)cc1	/	/	/	.	/
Cn1c(NCc2ccco2)nc2ccccc21	?	17845	.	/	.
CC1(C)NC(=O)N(CCCOc2ccc(Br)cc2Cl)C1=O	.	23298	.	/	.
Cn1cc(CNC(=O)C23CC4CC(CC(C4)C2)C3)cn1	.	.	.	/	36
O=C(O)/C(=C/c1ccco1)NC(=O)c1ccccc1	.	.	.	.	.
COc1cc2[nH]cc(C(=O)NCc3cccs3)c(=O)c2cc1OC	.	17586	.	/	.
C[C@@H]1CN([C@H](C)CO)C(=O)c2cc(NS(=O)(=O)c3cccs3)ccc2O[C@@H]1CN(C)CC1CC1	/	/	/	.	/
COCCNC(=O)c1cc2c(c(-c3cccc(-c4cccc(F)c4)c3)n1)[C@H](CCO)N(S(=O)C(C)(C)C)C2 (stereo partly specified)	/	/	/	.	/
C[C@H](CO)N1C[C@H](C)[C@H](CN(C)CC2CCCCC2)Oc2ccc(NC(=O)Nc3cccc4ccccc34)cc2C1=O	/	/	/	.	/
CC1CCN(S(=O)(=O)c2cccc(S(=O)(=O)N3CCOCC3)c2)CC1	.	16191	.	/	.
CCn1nc(NC(=O)c2ccncc2)c2cc3ccc(C)cc3nc21	.	20719	.	/	.
COc1ccc(N(CC(=O)Nc2ccc(C)c(C)c2)S(=O)(=O)c2c(C)noc2C)cc1	.	.	.	.	.
Cc1ccc(-c2cc(-c3ccco3)c3c(N)c(C(=O)NN)oc3n2)cc1	.	.	.	.	.
SMILES	BoNT A protease	Bead autofluor	Anthrax LF inh2	TcdB inh	BoNT-F LC inh
Cc1ccc(S(=O)(=O)NC(=O)CSc2nc3ccccc3s2)cc1	.	16909	.	/	.
NC1=NC(=O)/C(=C/c2cccs2)S1	.	23925	.	/	.
CCOc1cc(NC(=O)CC(C)C)c(OCC)cc1NC(=O)CCn1nnc2ccccc21	.	21013	.	/	.
COCCNC(=O)c1c[nH]c2ccc(S(=O)(=O)N3CCOCC3)cc2c1=O	.	.	.	.	.
COCC(=O)N1C[C@@H](C)[C@@H](OC)CN(C)C(=O)c2cc(NC(=O)c3ccc(F)cc3)ccc2OC[C@@H]1C	/	/	/	.	/
O=C(COc1ccc(Cl)cc1Cl)NNC(=S)Nc1ccc(F)cc1	.	16581	.	.	.
COCCn1c(C(C)C)nc2sc3ccccc3c(=O)c2c1=O	?	19469	.	.	.
COc1ccc2c3c(n(C)c2c1)[C@@H](CO)N(Cc1cccc(Cl)c1)CC31CCN(C(=O)C2CC2)CC1	/	/	/	.	/
CCSc1nc2ccccc2n1C(=O)c1ccc(S(=O)(=O)N2CCCCC2)cc1	.	20953	.	/	.
O=C(N/N=C/c1ccc(O)cc1O)c1ccc(NC(=O)C2CCCCC2)cc1	.	.	36.3	.	.
Cc1nc2ccc(S(=O)(=O)Nc3ccccc3C)cc2s1	.	17531	.	.	.
CCCNC(=O)N(C)C[C@@H]1Oc2cc(C#C[C@H](C)O)ccc2S(=O)(=O)N([C@@H](C)CO)C[C@@H]1C	/	/	/	.	/
CC=Cc1ccc2n(c1=O)C[C@@H]1[C@@H](CO)[C@H](C(=O)NCC(F)(F)F)N(CC3CC3)[C@H]21 (mixture of isomers)	/	/	/	.	/
CCOc1cccc(-c2nnc(SCC(=O)Nc3cc(OC)cc(OC)c3)n2N)c1	?	22656	.	/	.
O=C(Nc1ccc(O)cc1)/C(=C/c1ccco1)NC(=O)c1ccccc1	.	.	.	18	.
COc1cc(-c2nc(-c3ccccc3)c(-c3cccs3)[nH]2)cc(OC)c1O	.	24448	.	/	.
CC(=O)N(C)C[C@@H]1Oc2cc(C#Cc3ccccn3)ccc2S(=O)(=O)N([C@@H](C)CO)C[C@H]1C	/	/	/	.	/
COc1ccc(N2CCN(c3oc(-c4ccco4)nc3C#N)CC2)cc1	?	20889	.	/	.
O=C(CSc1nc(-c2ccccc2)c(-c2ccccc2)o1)Nc1nnc(-c2ccccc2)s1	.	22803	.	/	.
CN1CCN(CCC(=O)Nc2ccc(OCc3ccccc3)cc2)CC1	.	.	.	/	.
Cc1ccc(C)c(S(=O)(=O)N2CCN(C(=O)c3cnccn3)CC2)c1	.	23149	.	/	.
Nn1c(SCC(=O)Nc2ccc3c(c2)OCO3)nnc1-c1ccc(Cl)cc1	.	.	.	/	.
CO[C@@H]1CN(C)C(=O)c2cc(NC(=O)C3CCOCC3)ccc2OC[C@@H](C)N(CC2CC2)C[C@@H]1C	/	/	/	.	/
COC(=O)c1ccc2c(c1)NC(=O)C(N1CCCCC1)S2 (stereo unspecified)	.	22781	.	/	.
O=S(=O)(NCC1CCCO1)c1ccc(Oc2ccccc2)cc1 (stereo unspecified)	.	21154	.	/	.
SMILES	BoNT A protease	Bead autofluor	Anthrax LF inh2	TcdB inh	BoNT-F LC inh
C[C@@H]1CN([C@H](C)CO)C(=O)c2cc(NS(=O)(=O)c3cccs3)ccc2O[C@@H]1CN(C)S(=O)(=O)c1ccc(Cl)cc1	/	/	/	.	/
O=[N+]([O-])c1ccc(Cl)c(C[n+]2cccc3ccccc32)c1	.	.	.	.	49
Cc1cc2cc(CNC(=O)c3ccc4c(c3)OCO4)ccc2[nH]1	67	.	.	.	.
O=C(NC[C@@H]1CC[C@H]2[C@H](CN2Cc2cccc(Cl)c2)O1)C1CC1	/	/	/	.	/
O=c1oc2ccccc2cc1-c1nc2c(s1)CCCC2	?	23234	.	.	.
Cn1ncc(Cl)c1C(=O)N/N=C/c1cccc(OC2CSC2)c1	.	.	.	23	.
Cc1cnc([N+](=O)[O-])n1CCOC(=O)NC(=O)c1ccc(F)cc1	.	.	.	32	.
COc1ccc2c3c([nH]c2c1)[C@@H](CO)N(S(=O)(=O)c1cn(C)cn1)CC31CCN(CC2CC2)CC1	/	/	/	.	/
Cc1c(CCC(=O)O)c(=O)oc2cc(OCc3cccc(Cl)c3)ccc12	.	.	.	.	40
CC(=O)c1c(C)[nH]c(C(=O)Nc2cccnc2)c1C	?	19908	.	/	.
